This note sets out measurements from PubChem BioAssay (NCI).

The panel holds about 79,000 compounds, 15% with a hit somewhere; the sample as a whole holds those more often. Unmarked numbers belong to inactive results. The source made the active and inactive calls. No stated cut-off is given here; in the data, active means growth inhibition above about 70%; inactive means the rest.

A short description of assay [1]: NCI Yeast Anticancer Drug Screen. Data for the rad50 strain (AID 155).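 Further: 0% = growth of vehicle-only cultures of the same strain.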 To be noted: S. cerevisiae rad50 strain growth inhibition; at 50.0 µM; hits give high values. The gist of the method:
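A DNA repair-deficient yeast mutant serves as the test organism; compound-induced growth inhibition is calculated against vehicle-treated cells.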

The nature of assay [2]: NCI Yeast Anticancer Drug Screen. Data for the mec2-1 strain (AID 157). The note with it: S. cerevisiae mec2-1 strain, at 50.0 µM, hits give high values. In outline: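 Each compound was tested on mec2-1 yeast, a strain altered in DNA damage repair or cell cycle control. Growth inhibition is reported relative to vehicle.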
Assay [3] is described as follows: NCI Yeast Anticancer Drug Screen. Data for the sgs1 mgt1 strain (AID 161).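 Further: 0% = growth of cultures given vehicle only.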 The note with it: S. cerevisiae sgs1 mgt1 strain, at 50.0 µM, hits give high values. In outline: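 Read-out: growth inhibition vs vehicle controls. Cells: mutant yeast strain deficient in DNA damage repair.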
Assay [4] is described as follows: NCI Yeast Anticancer Drug Screen. Data for the cln2 rad14 strain (AID 165).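 Further: 0% = growth equal to vehicle treated cultures.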 The note with it: S. cerevisiae cln2 rad14 strain, at 50.0 µM, hits give high values. In outline: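 Test compounds were added to cln2 rad14 yeast cultures; inhibition of growth was then determined by comparison with vehicle treatment.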
Assay [5] in a line: NCI Yeast Anticancer Drug Screen. Data for the bub3 strain (AID 167). To be noted: S. cerevisiae bub3 mutant strain, at 50.0 µM, hits give high values. In outline: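 Inhibition values come from growth of compound-treated mutant yeast normalised to vehicle-treated controls.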
Assay [6] in a line: NCI Yeast Anticancer Drug Screen. Data for the mlh1 rad18 strain (AID 175). To be noted: S. cerevisiae mlh1 rad18 strain growth inhibition; at 50.0 µM; hits give high values. The gist of the method:
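Inhibition values reflect reduced growth of mutant yeast versus vehicle-treated controls following compound exposure; the mutations affect DNA damage repair.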

`O=c1[nH]c2cc(Cl)ccc2nc1/C=C(\O)c1ccc(F)cc1`: the growth inhibition was 23.1% in assay [1]; 17.6% in assay [2]; 17.2% in assay [3]; 8.2% in assay [4]; -6.3% in assay [5]; 27.4% in assay [6].

For `COC(=O)c1nc2c3c(cccc3c1C(=O)OC)Nc1ccccc1-2`, the growth inhibition in assay [1] is -3.2%; in assay [2] it was 9.65%; in assay [3], 0.35%; in assay [4], 28.5%; in assay [5], 19.4%; in assay [6], -39.4%.

`CN(CCC(=O)c1ccc2ccccc2c1)Cc1ccccc1`: the growth inhibition was 16.4% in assay [1]; 3% in assay [2]; 27.4% in assay [3]; -1.45% in assay [4]; 8% in assay [5]; 20.7% in assay [6].

For the compound `O=C(Nc1cccc2ccccc12)c1ccccc1F`, the growth inhibition is -1.35% in assay [1]; 16.8% in assay [2]; 14.9% in assay [3]; -2.15% in assay [4]; 21.1% in assay [5]; 11.8% in assay [6].

Regarding `NNc1c(F)c(F)c2c(F)c(F)c(F)c(F)c2c1F`, the growth inhibition in assay [1] is 97.8% (active); in assay [2] it was 96.5% (active); in assay [3] it was 95.5% (active); in assay [4], 94.5% (active); in assay [5], 97.7% (active); in assay [6] it was 97.5% (active).

In the case of `CCCCn1cnc2c(SCc3ccc(Cl)cc3Cl)nc(N)nc21`, the growth inhibition in assay [1] was 1.15%; in assay [2] it was 25.2%; in assay [3], 7.35%; in assay [4], 21.2%; in assay [5] it was 15.3%; in assay [6], -8.2%.

`CC(C)NC(=O)CCC(=O)O`: the growth inhibition was -14.9% in assay [1]; 21.6% in assay [2]; -17.9% in assay [3]; -5.65% in assay [4]; 12.1% in assay [5]; 0.5% in assay [6].

With `Cc1nc2nc(N)nnc2c(=O)[nH]1`, the growth inhibition is -7.25% in assay [1]; 3.2% in assay [2]; -18.8% in assay [3]; -13.8% in assay [4]; -1.75% in assay [5]; -0.1% in assay [6].

As to `C1CSC[C@H]2COC[C@@H](CSCCS1)S2`, the growth inhibition in assay [1] was -0.5%; in assay [2], 4.25%; in assay [3], -2.55%; in assay [4], 18.9%; in assay [5] it was 9.05%; in assay [6], -7.9%.

On to `CCOC(=O)C1(C(=O)OCC)CCCN1C(=O)[C@H](CNC(=O)OC(C)(C)C)NC(=O)OCc1ccccc1`, for which the growth inhibition was 32.1% in assay [1]; 12.8% in assay [2]; -10.9% in assay [3]; -0.45% in assay [4]; -30.1% in assay [5]; -79.8% in assay [6].

`O=C1OC(c2cccc(Cl)c2)=N/C1=C\c1ccccc1`: the growth inhibition was 13.9% in assay [1]; 2.85% in assay [2]; 13.5% in assay [3]; 14.8% in assay [4]; 10.9% in assay [5]; -5.05% in assay [6].

In the case of `Cn1c(=O)[nH]nc(Br)c1=O`, the growth inhibition in assay [1] is 2.55%; in assay [2], -9.7%; in assay [3] it was -9%; in assay [4], -4.75%; in assay [5], -4.6%; in assay [6], -24.9%.

Turning to `COc1cc(C(c2ccc3c(c2)OCO3)C2SCCCS2)cc(OC)c1OC` (stereo not given), the growth inhibition in assay [1] was 25.2%; in assay [2] it was 13.7%; in assay [3], 21%; in assay [4] it was 6.6%; in assay [5], -12%; in assay [6] it was 37.9%.

In the case of `CC(C)=C1CCC(CN(C)C)C1=O` (stereo not given), the growth inhibition in assay [1] is 30.4%; in assay [2], 4.7%; in assay [3], 35%; in assay [4], 5.35%; in assay [5], -18.9%; in assay [6] it was 7.55%.

As for `N#CCCN(CCC#N)c1ccc(/C=C2\N=C(c3cc([N+](=O)[O-])ccc3Cl)OC2=O)cc1`, the growth inhibition in assay [1] was -8.15%; in assay [2] it was 13.9%; in assay [3], -16.4%; in assay [4], 25%; in assay [5], 4.85%; in assay [6], -7.15%.

For `Cc1c([N+](=O)[O-])cc2c(c1[N+](=O)[O-])C(=O)c1ccccc1-2`, the growth inhibition is -2.1% in assay [1]; 4.35% in assay [2]; 8.5% in assay [3]; -14.9% in assay [4]; -6.05% in assay [5]; 7.9% in assay [6].

Turning to `COc1ccc(CCNC(=O)CC2CCN(C)CC2)cc1OC`, the growth inhibition in assay [1] is -1.05%; in assay [2], -6.7%; in assay [3], 10.2%; in assay [4], -7.4%; in assay [5] it was 15.2%; in assay [6], -3.75%.

Turning to `CN1C(=O)OC2C3NC(=O)OC3C(O)C(O)C21` (stereo not given), the growth inhibition in assay [1] is -7.85%; in assay [2] it was -12.3%; in assay [3], -6.3%; in assay [4] it was -1.15%; in assay [5] it was -6.15%; in assay [6] it was -8.95%.

Take `Nc1nc(F)nc2c1ncn2C1OC(CO)C(O)C1O` (stereo not given): the growth inhibition in assay [1] is -10.3%; in assay [2] it was 2.25%; in assay [3], 8.25%; in assay [4] it was 0.1%; in assay [5] it was 2.15%; in assay [6], -12.2%.

In the case of `CCOC(=O)c1cc(C)nc(Cl)c1[N+](=O)[O-]`, the growth inhibition is 19.4% in assay [1]; 5.9% in assay [2]; 4.35% in assay [3]; 0.65% in assay [4]; -3.45% in assay [5]; 6.95% in assay [6].
